Results filed as inconclusive are left out. A number with no mark means an inactive call. Calls of active or inactive are those of the source. Unless noted, calls come from the whole dose curve.
Test system: not listed separately
Test: qHTS assay to identify small molecule agonists of the peroxisome proliferator-activated receptor delta (PPARd) signaling pathway - cell viability counter screen (AID 743211; active = well fitted cell-killing curve with a large enough effect in the repeat runs; note: nearly all actives have a fitted effect of over 55% in size)
Conditions: PPARd-bla HEK293H viability, CellTiter-Glo luminescence, 17 h; series mostly up to 62.6 µM; activity change, negative = cytotoxicity: at the top concentration
Procedure, shortened: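 Read-out: CellTiter-Glo luminescence, 30 min RT, measured in the same wells as the beta-lactamase reporter. Cells: GeneBLAzer PPAR delta UAS-bla HEK293H, 3000 cells/well, compound exposure 17 h at 37C.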
% is set by controls: 0 for no effect and ±100 for the full control effect; potency is the fitted concentration of half-maximal effect.

SMILES | activity change, negative = cytotoxicity | Potency
NNC(=O)c1cccc(C(=O)NN)c1 | 6.38% | 
CCCCCCCCCCCCCCCC(=O)OC[C@H](O)[C@H]1OC(=O)C(O)=C1O |  | 49 µM (active)
Nc1ccccc1O | -0.0095% | 
Oc1cccc2cc3cccc(O)c3c(O)c12 | -8.29% [at 81.1 µM] | 
CNC(=O)c1ccccc1 | 6.24% | 
Nc1c2ccccc2nc2ccccc12 | -16.6% | 
OCCCCCCCCCCCCBr | -13.3% [at 81.1 µM] | 
COC(=O)c1cc(Cl)ccc1OC | 3.07% | 
CCCC1O[C@@H]2C[C@H]3[C@@H]4CCC5=CC(=O)C=C[C@]5(C)[C@H]4[C@@H](O)C[C@]3(C)[C@]2(C(=O)CO)O1 (stereo partly specified) | 7.75% | 
CC(C)(C)C1CCC(CC2=C(O)c3ccccc3C(=O)C2=O)CC1 (stereo unspecified) | -23.5% | 
CCCCCCCCCCC=O | 1.51% [at 81.1 µM] | 
CC[C@H](c1ccc(O)cc1)[C@@H](CC)c1ccc(O)cc1 |  | 54.9 µM (active)
Clc1ccc2nsnc2c1NC1=NCCN1 | 0.492% | 
O=c1cc(-c2ccc(O)cc2)oc2cc(O)cc(O)c12 | 10.9% [at 81.1 µM] | 
CSc1cnc(C)cn1 | 0.481% [at 81.1 µM] | 
CC(C)(C)C(=O)OCOC(=O)[C@@H]1N2C(=O)[C@@H](NC(=O)[C@H](N)c3ccccc3)[C@H]2SC1(C)C | -18.3% | 
ON=C1CCCC1 | -0.327% [at 81.1 µM] | 

Molecular target: Peroxisome proliferator-activated receptor delta (Homo sapiens) (UniProt Q03181)
Test: qHTS assay to identify small molecule agonists of the peroxisome proliferator-activated receptor delta (PPARd) signaling pathway (AID 743212)
Conditions: HEK293H PPARd-UAS-bla, beta-lactamase FRET ratio, 17 h; series mostly up to 62.6 µM; activation: at the top concentration
Procedure, shortened: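 Quantitative high-throughput agonist screen in a HEK293H beta-lactamase reporter line under UAS control. Compounds in DMSO, at 37 C. Fluorescence read after 2 h with FRET substrate at room temperature.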

Chain of Peroxisome proliferator-activated receptor delta (Homo sapiens) (Q03181 whole entry, looked up): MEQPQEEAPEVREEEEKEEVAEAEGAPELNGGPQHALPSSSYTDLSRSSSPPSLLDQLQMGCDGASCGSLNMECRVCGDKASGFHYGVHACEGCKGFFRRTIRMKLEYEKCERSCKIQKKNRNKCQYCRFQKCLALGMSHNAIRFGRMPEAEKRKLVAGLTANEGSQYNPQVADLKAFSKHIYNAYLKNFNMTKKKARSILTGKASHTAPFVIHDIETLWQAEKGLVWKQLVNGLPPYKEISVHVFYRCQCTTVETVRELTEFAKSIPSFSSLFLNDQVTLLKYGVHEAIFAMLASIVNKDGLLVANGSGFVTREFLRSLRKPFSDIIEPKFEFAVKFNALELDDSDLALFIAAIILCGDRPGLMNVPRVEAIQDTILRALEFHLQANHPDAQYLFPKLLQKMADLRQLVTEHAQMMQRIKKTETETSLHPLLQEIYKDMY

SMILES | activation | Potency
Cc1c(C)c2c(c(C)c1OC(=O)CCC(=O)O)CC[C@@](C)(CCC[C@H](C)CCC[C@H](C)CCCC(C)C)O2 | -5.96% [at 81.1 µM] | 
Nc1ccc2cc(S(=O)(=O)O)cc(O)c2c1N=Nc1ccccc1C(F)(F)F | 0.0715% | 
O=C(O)c1ccc(Cl)c(Cl)c1 | 2.11% | 
CC(=O)OCC(C)OC(C)=O (stereo unspecified) | 0.835% | 
C=C(C)C(=O)OCC(O)COc1ccc(C(C)(C)c2ccc(OCC(O)COC(=O)C(=C)C)cc2)cc1 (stereo unspecified) | 10.9% | 
Cc1cccc(S(=O)(=O)O)c1C | 1.71% | 
COCCCC/C(=N\OCCN)c1ccc(C(F)(F)F)cc1 | -2.27% | 
Cc1cc2c(cc1C(F)(F)F)N(C(=O)Nc1ccc(Oc3cccnc3C)nc1)CC2 | 1% | 
COc1cc(/C=C/C(=O)O[C@H]2CC[C@]34C[C@]35CC[C@]3(C)[C@@H]([C@H](C)CCC=C(C)C)CC[C@@]3(C)[C@@H]5CC[C@H]4C2(C)C)ccc1O | 0.0195% | 
N#CC1(c2ccc(F)cc2)CCC(=O)CC1 | -0.197% | 
CCCCN(CCCC)C(=O)N(CCCC)CCCC | -2.13% | 
O=C1c2ccccc2Cc2ccccc21 | 1.04% [at 81.1 µM] | 
CCCC(C)c1ccccc1O (stereo unspecified) | 5.26% | 
O=C1C=CC(=O)N1c1ccc(Cc2ccc(N3C(=O)C=CC3=O)cc2)cc1 | 16.8% | 
O=C(NO)C1(NS(=O)(=O)c2ccc(Oc3ccc(F)cc3)cc2)CCOCC1 | 1.36% | 
CN(C)CCCOC1(Cc2ccccc2)CCCCCC1 | -4.86% | 
Cc1ccc(O)c(C(C)(C)C)c1 | 6.23% | 

SMILES | activation | Potency
NNC(=O)c1cccc(C(=O)NN)c1 | -1.34% | 
CCCCCCCCCCCCCCCC(=O)OC[C@H](O)[C@H]1OC(=O)C(O)=C1O |  | 49 µM (active)
Nc1ccccc1O | 0.344% | 
Oc1cccc2cc3cccc(O)c3c(O)c12 | 1.18% [at 81.1 µM] | 
CNC(=O)c1ccccc1 | 3.63% | 
Nc1c2ccccc2nc2ccccc12 |  | 26.6 µM (active)
OCCCCCCCCCCCCBr | -3.48% [at 81.1 µM] | 
COC(=O)c1cc(Cl)ccc1OC | 1.57% | 
CCCC1O[C@@H]2C[C@H]3[C@@H]4CCC5=CC(=O)C=C[C@]5(C)[C@H]4[C@@H](O)C[C@]3(C)[C@]2(C(=O)CO)O1 (stereo partly specified) | -0.115% | 
CC(C)(C)C1CCC(CC2=C(O)c3ccccc3C(=O)C2=O)CC1 (stereo unspecified) | -4.56% | 
CCCCCCCCCCC=O | -0.375% [at 81.1 µM] | 
CC[C@H](c1ccc(O)cc1)[C@@H](CC)c1ccc(O)cc1 |  | inactive
Clc1ccc2nsnc2c1NC1=NCCN1 | 3.62% | 
O=c1cc(-c2ccc(O)cc2)oc2cc(O)cc(O)c12 | 0.219% [at 81.1 µM] | 
CSc1cnc(C)cn1 | 0.0535% [at 81.1 µM] | 
CC(C)(C)C(=O)OCOC(=O)[C@@H]1N2C(=O)[C@@H](NC(=O)[C@H](N)c3ccccc3)[C@H]2SC1(C)C | 0.883% | 
ON=C1CCCC1 | 0.652% [at 81.1 µM] | 

— PubChem BioAssay (Tox21)
